PLK1 PBD inh = inhibitors of human PLK1 polo-box domain binding; P53350; Plk1 PBD binding of FITC phosphopeptide, fluorescence polarization; Potency, µM, without a hit: max response, negative = inhibition, actives largely listed as inhibitors; 360,000 compounds, 2.8% hits; AID 720504; also: series mostly up to about 57 µM; nearly all actives have a fitted effect of over 65% in size
Target sequence (P53350 whole entry, looked up, the tested form may be a part): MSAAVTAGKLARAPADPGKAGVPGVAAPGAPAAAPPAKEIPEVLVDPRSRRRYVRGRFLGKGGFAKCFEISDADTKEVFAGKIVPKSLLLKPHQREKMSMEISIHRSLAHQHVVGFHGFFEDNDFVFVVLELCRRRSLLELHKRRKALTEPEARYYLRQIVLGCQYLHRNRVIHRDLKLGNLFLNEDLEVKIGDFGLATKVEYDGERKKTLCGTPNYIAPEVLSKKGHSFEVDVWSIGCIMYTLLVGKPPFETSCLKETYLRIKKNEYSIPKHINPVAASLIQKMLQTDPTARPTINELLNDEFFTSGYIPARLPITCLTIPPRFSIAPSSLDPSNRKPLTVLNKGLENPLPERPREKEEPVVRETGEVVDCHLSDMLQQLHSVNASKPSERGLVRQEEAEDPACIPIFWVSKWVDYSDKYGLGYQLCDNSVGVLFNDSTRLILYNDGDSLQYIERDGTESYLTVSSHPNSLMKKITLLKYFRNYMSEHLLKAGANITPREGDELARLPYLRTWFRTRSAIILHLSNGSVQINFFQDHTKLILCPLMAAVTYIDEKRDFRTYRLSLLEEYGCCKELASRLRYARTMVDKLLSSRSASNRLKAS
DT40 TDP1 no CPT = qHTS for Inhibitors of human tyrosyl-DNA phosphodiesterase 1 (TDP1): qHTS in cells in absence of CPT; 420,000 compounds, 15% hits; Potency, µM (highest dose often 46.2 µM), without a hit: at the highest dose activity change, negative = growth inhibition, usual class: inhibitors; DT40 Tdp1-/- hTDP1 cells, no CPT, ATP luminescence, 48 h; also: nearly all actives have a fitted effect of over 55% in size
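No-CPT arm: Tdp1-/-;hTDP1 DT40 cells (400/well) plus compounds, incubated ≥48 hr at 37 °C. Readout CellTiter-Glo luminescence.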
GCN5L2 inh = GCN5L2 (KAT2A) acetyltransferase inhibition. GCN5L2 HAT assay, ThioGlo1 CoA-SH fluorescence. Potency, µM (top dose mostly 58.9 µM), for the others: at the top dose activity change, negative = inhibition, most hits filed as inhibitors. 390,000 compounds, 0.21% hits. AID 504327
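Preincubate 20nM GCN5L2 with compound 15 min, RT → add 50uM ThioGlo1 + 75uM H3(1-25) + 70uM acetyl-CoA → read fluorescence 0 and 20 min. Primary qHTS; fluorescent artifacts likely.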
TDP1 inh = TDP1 (human) enzyme inhibition; Q9NUW8; recombinant TDP1, AlphaScreen DNA substrate cleavage; 350,000 compounds, 0.28% hits; Potency, µM (titrated, usually from 130 µM), for inactives: top-dose activity change, negative = inhibition, usual class: inhibitors; also: nearly all actives have a fitted effect of over 40% in size
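Signal: AlphaScreen proximity between streptavidin donor and anti-FITC acceptor beads on intact substrate. Reaction: Tdp1 1 nM, substrate 15 nM final, 5 min RT after 15 min compound preincubation.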
TDP1 cell CPT = growth inhibition of DT40 Tdp1-/-;hTDP1 cells with camptothecin (screen for TDP1 inhibitors); chicken DT40 Tdp1-/-;hTDP1 cells + 20 nM CPT, ATP luminescence, 48 h; Potency, µM (highest dose often 46.2 µM), inactives show top-dose activity change, negative = growth inhibition, actives largely listed as inhibitors; 420,000 compounds, 12% hits; also: nearly all actives have a fitted effect of over 55% in size
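Chicken DT40 Tdp1-/- cells complemented with human TDP1, 400 cells/well, exposed to compounds plus 20 nM camptothecin for at least 48 h at 37 C; viability read as ATP content by CellTiter-Glo luminescence.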
VDR inh = blocks the human vitamin D receptor. P11473. VDR-SRC2-3 peptide fluorescence polarization, 2 h. AID 504847. 400,000 compounds, 0.93% hits. Potency, µM, for inactives: max response, negative = inhibition, actives largely listed as inhibitors
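Inhibition of the VDR/SRC2-3 peptide interaction is quantified by fluorescence polarization. Compounds (23 nl, pintool) incubate with the reagents for 2 hours at ambient room temperature.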
Active calls of the source: *; [ ] = remark or other dose. Only some compounds are listed: those with a hit (about 18% of all), similar ones and a draw of the others. Calls follow the shape of the dose curve; as a rule, active = well fitted curve in the direction sought with a large enough effect; inconclusive = small, poorly fitted or top-dose-only effect, or another doubt; inactive = no such curve, though single readings can be large; an effect the other way counts as inactive or inconclusive. % is scaled to controls: 0 for no effect and ±100 for the full control effect; potency is read from the fitted curve at half-maximal effect.

Screening COC(=O)c1cc(NC(=O)c2ccc(Cn3cc(Cl)cn3)o2)cc(C(=O)OC)c1 returned PLK1 PBD inh -3.9%, DT40 TDP1 no CPT -3.8%, GCN5L2 inh -0.1%, TDP1 inh 4.2%, TDP1 cell CPT inconclusive and VDR inh 8.7%.
Screening NCCC[C@@H](CC(=O)N[C@@H]1CCCC[C@H]1C(=O)N[C@H](CC(=O)N[C@@H](CCC(=O)O)CC(=O)O)Cc1c[nH]c2ccccc12)NC(=O)C[C@H](Cc1c[nH]c2ccccc12)NC(=O)[C@@H]1CNCC[C@H]1N returned TDP1 inh 3.1% and VDR inh -0.2%.
CCc1nc2ccc(C(=O)NCCCN3CCN(c4ccccc4F)CC3)cc2nc1CC was read as PLK1 PBD inh -11.8%, DT40 TDP1 no CPT 23.1µM*, GCN5L2 inh 2.2%, TDP1 cell CPT inconclusive and VDR inh 2.7%.
`CSc1ccc(C(=S)N2CCCCCC2)cc1` gave PLK1 PBD inh -24.1%, DT40 TDP1 no CPT inconclusive, GCN5L2 inh 0.7%, TDP1 cell CPT -28.1% and VDR inh -16.2%.
Screening COc1ccc(-n2cc(CNC3CCN(C)CC3)c(-c3cccc(F)c3)n2)cc1 returned PLK1 PBD inh -2.5%, DT40 TDP1 no CPT 14.6µM*, GCN5L2 inh -17.0%, TDP1 inh 2.7%, TDP1 cell CPT 14.6µM* and VDR inh 17.2%.
Screening CCc1cc2c(=O)c(-c3cnn(-c4ccccc4)c3)c(C)oc2c(CN2CCCCC2)c1O returned PLK1 PBD inh -5.9%, DT40 TDP1 no CPT 25.9µM*, GCN5L2 inh -2.6%, TDP1 inh 6.4%, TDP1 cell CPT inconclusive and VDR inh 0.4%.
Screening Clc1ccccc1OCCCOc1cccc2cccnc12 returned PLK1 PBD inh 0.4%, DT40 TDP1 no CPT inconclusive, GCN5L2 inh -7.1%, TDP1 cell CPT 14.6µM* and VDR inh inconclusive.
`COc1ccc(/C=N/NC(=O)CCSc2nc3ccccc3s2)cc1` gave PLK1 PBD inh 29.9µM*, DT40 TDP1 no CPT 2.59µM*, GCN5L2 inh -6.5%, TDP1 inh 4.4%, TDP1 cell CPT 5.8µM* and VDR inh -24.8%.
Screening O=C(NCC(c1ccc2c(c1)OCO2)N1CCOCC1)C(=O)Nc1ccc(Cl)cc1 (centres undefined) returned DT40 TDP1 no CPT -28.7%, GCN5L2 inh 2.4%, TDP1 inh 9.3%, TDP1 cell CPT inconclusive and VDR inh -9.2%.
For Cc1sc2nc(C3CC3)nc(N3CCN(S(=O)(=O)c4ccc(F)cc4)CC3)c2c1C the results were PLK1 PBD inh 1.1%, DT40 TDP1 no CPT 11.2µM*, GCN5L2 inh -4.7%, TDP1 inh 0.0%, TDP1 cell CPT inconclusive and VDR inh -8.4%.
Cc1cccc(C(=O)NCc2ccco2)c1 was read as PLK1 PBD inh -20.9%, DT40 TDP1 no CPT -7.2%, GCN5L2 inh -19.1%, TDP1 cell CPT inconclusive and VDR inh -8.5%.
O=C(Nc1ccc(Oc2cccnc2)cc1)C1CCN(Cc2ccccc2F)CC1 was read as PLK1 PBD inh -0.3%, DT40 TDP1 no CPT inconclusive, GCN5L2 inh -15.9%, TDP1 inh 2.1%, TDP1 cell CPT inconclusive and VDR inh 10.6%.
Screening CCSc1n[nH]c2nc3c(c(=O)n12)C1(CCCCC1)Cc1ccccc1-3 returned PLK1 PBD inh 13.4µM*, DT40 TDP1 no CPT -36.9%, GCN5L2 inh -9.3%, TDP1 cell CPT -22.5% and VDR inh inconclusive.
O=C1C=C(c2cc3ccccc3s2)C[C@@H](c2ccc(Cl)cc2)C1 was read as PLK1 PBD inh -3.4%, DT40 TDP1 no CPT inconclusive, GCN5L2 inh -6.6%, TDP1 inh 1.5%, TDP1 cell CPT 9.2µM* and VDR inh inconclusive.
O=C(NCCC(=O)N1CCN(S(=O)(=O)c2ccccc2Cl)CC1)Nc1ccccc1 was read as PLK1 PBD inh -26.7%, DT40 TDP1 no CPT -0.7%, GCN5L2 inh -0.8%, TDP1 inh -4.0%[56.1 µM], TDP1 cell CPT -23.9% and VDR inh -4.7%.
CCOC(=O)N1CCN(Cc2nc3cc(NC(=O)C(C)C)ccc3n2C(C)C)CC1 was read as DT40 TDP1 no CPT 2.59µM*, GCN5L2 inh -2.7%, TDP1 inh 0.5%, TDP1 cell CPT 5.17µM* and VDR inh 1.0%.

Compound activity as filed in PubChem BioAssay.
